Experimental findings from PubChem BioAssay (NCI) are described below.

About 83,000 compounds went through this panel and 20% of them were active in at least one assay; those are over-represented in the sample as a whole.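 Each cell line was grown in a 96-well plate and treated with one concentration of compound for 48 hours. Values below 10 were considered active.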 A number with no mark means an inactive call. Activity calls are given as the source filed them.

The test relates to TK-10 renal. In words: NCI-60 one-dose screen, 48 h (100 = growth as untreated, 0 = no growth, -100 = all killed). The conditions noted are these: 10 µM unless noted.
With `O=C(O)C(O)C(O)C(=O)O.[NH-]C1CCCCC1[NH-].[Pt+2]` (stereo not drawn), the growth is 113%. Take `Cc1ccc(Nc2c(C(N)=O)cnc3ccc(-c4csc(N)n4)cc23)cc1`: the growth is 96.2%. Then `Cl/C(=N\Nc1ccccc1)c1ccccc1`, with 96.8%; and `COc1cc(-c2c3sc(=O)[nH]c3nc3c2c(=O)[nH]n3C(C)C)cc2c1OCO2`, with 114%. `CC(C)(C)n1cc(-c2ccnc(NCCNS(=O)(=O)c3ccccc3)c2)c(-c2cccc(O)c2)n1`: the growth is 92%. Consider `COC(=O)C12C3C(=O)N(c4ccc(OC)cc4)C(=O)C3C(c3cn(-c4ccccc4)nc3C)N1[C@H](c1cn(-c3ccccc3)nc1C)[C@@H]1C(=O)N(c3ccc(OC)cc3)C(=O)[C@@H]12` (stereo partly drawn), for which the growth is 96.5%.

As to `CC/C(Cc1ccccc1)=C(/c1ccc(O)cc1)c1ccc(OCCN2CCCC2)cc1`, the growth is 13.1%. With `O=C(NC(Cc1ccccc1)C(=O)CCl)OCc1ccccc1` (stereo not drawn), the growth was 84.8%. Regarding `CCCCCC(=O)N(CCCC)CCCC`, the growth was 109%. For `COc1cccc(/C=C2/C(=O)N(Cc3ccco3)SC2=S)c1OC`, the growth was 117%.

For `COc1ccc(-c2cc(/C=C3\C(=O)Nc4ccc(Cl)cc43)[nH]n2)cc1`, the growth is 86.9%.

For `CCOC(=O)C(C#N)C1CCCCC1` (stereo not drawn), the growth was 91.5%.

As for `CC(C)[C@H]1COC(=O)N1[C@@H]1C(=O)N([C@@H](CCC(=O)N2CCN(C3CCCC3)CC2)C(=O)N[C@@H]2CCCc3ccccc32)[C@@H]1/C=C/c1cccc(Br)c1`, the growth is 30.9%. On to `Nc1ccc(N2CCOCC2)cc1`, for which the growth is 91.8%.

In the case of `COc1cccc(/C=C\C(=O)c2ccccc2)c1`, the growth is 102%. On to `NS(=O)(=O)c1ccc(-n2ncc3c(=O)[nH]c(CN4CCN(c5cc6c(cc5F)c(=O)c(C(=O)O)cn6C5CC5)CC4)nc32)cc1`, for which the growth was 119%. Regarding `COc1cc(C2CC(=O)Nc3c2c(C)nn3-c2nc3ccccc3[nH]2)cc(OC)c1OC` (stereo not drawn), the growth was 109%.

Consider `CN1CCCCC1CCN1c2ccccc2Sc2ccc(Br)cc21` (stereo not drawn), for which the growth is 72.3%. For the compound `Cc1ccc(C2CC3c4ccccc4C2C2CCCCN32)cc1` (stereo not drawn), the growth is 97.1%. On to `N=S(=O)(NC(=O)c1ccc(Cl)cc1Cl)c1ccc(Br)s1` (stereo not drawn), for which the growth was 98.4%. `COc1ccc(CN(c2ccc(C)cc2)C2OC(=O)c3ccccc32)cc1OC` (stereo not drawn): the growth was 107%. On to `c1c2c(cc3c1OCO3)Cc1cc3c(cc1Cc1cc4c(cc1C2)OCO4)OCO3`, for which the growth was 116%. Regarding `CCCCCCCCCCCCS(=O)CC(C)O` (stereo not drawn), the growth was 125%. In the case of `CC1(C)CC(C(=O)OCCCCCCCCCCC[P+](c2ccccc2)(c2ccccc2)c2ccccc2)C(C)(C)N1O` (stereo not drawn), the growth was -72.1% (active). Then `COc1ccc(/C(=C/c2ccc3ccccc3c2)c2nn[nH]n2)cc1OC`, with 54.5%. For the compound `Cc1cccc(NC(=O)c2sc3nc4c(cc3c2N)C(=O)CCC4)c1`, the growth was 75.6%. For `O=[N+]([O-])c1cccc(C2CC(c3ccccc3)=Nc3ccccc3S2)c1` (stereo not drawn), the growth was 124%. Turning to `CCOC(=O)/C=C/c1ccc(C(=O)OCC)[nH]1`, the growth is 62.6%. Take `CS(CCCCN=C=S)=NC(=O)c1c(F)c(F)c(F)c(F)c1F` (stereo not drawn): the growth was 66.6%. In the case of `COC1C/C(=N\O)C2OC(c3ccccc3)OCC2O1` (stereo not drawn), the growth was 112%. Turning to `Cc1cc(Nc2nc(N3CCN(C)CC3)nc3ccccc23)n[nH]1`, the growth is 54.8%. On to `O=C1Nc2ccccc2/C1=C/C(=N/c1nnc(-c2ccccc2)s1)c1ccccc1`, for which the growth was -39.7% (active). Take `COc1ccc(N(Cc2cc(OC)c(OC)c(OC)c2)C2OC(=O)c3ccccc32)cc1` (stereo not drawn): the growth is 53.5%. In the case of `Cc1csc2ccc(Cl)cc12`, the growth is 99.4%. Consider `O=C1Nc2ccccc2/C1=C/C(=N/c1nnc(-c2ccc(Cl)cc2)s1)c1ccccc1`, for which the growth is -36.4% (active). In the case of `CC(=O)OCC1OC(OC2=C(CC=C(Cl)Cl)C(=O)c3ccccc3C2=O)C(OC(C)=O)C(OC(C)=O)C1OC(C)=O` (stereo not drawn), the growth is 117%.

Regarding `O=C(/C=C/c1ccc(B(O)O)cc1)/C=C/c1ccc(B(O)O)cc1`, the growth was 99.3%. Consider `Cc1cc2cc3cc(C)c(N(C)C)cc3[n+](C)c2cc1N(C)C`, for which the growth was -17.4% (active).
